Data on 40 compounds can be found in PubChem BioAssay (EPA / NIEHS).

In general, AC50 refers to the midpoint of the concentration-response curve, whichever way the signal moves.

Structures are written as SMILES. Activity calls are given as the source filed them. Rule for the calls: active = hit-call score of the fitted dose curve at least 0.9, where 1 is the maximum; inactive = score below 0.9.

The experiment in a line: APR_HepG2_MitoticArrest_24hr: Apredica 24-hour HepG2 Assay for Mitotic Arrest (AID 2282910). Particulars: high-content imaging, actives raise or lower the signal. The procedure:
APR_HepG2_24hr is a cell-based, multiplexed-readout assay that uses HepG2, a human liver cell line, with measurements taken at 24 hours after chemical dosing in a 384-well plate.APR_HepG2_MitoticArrest_24hr is one of 10 assay component(s) measured or calculated from the APR_HepG2_24hr assay. It is designed to make measurements of cell phenotype, a form of morphology reporter, as detected with fluorescence intensity signals by HCS Fluorescent Imaging technology.Data from the assay component APR_HepG2_MitoticArrest_24hr was analyzed into 1 assay endpoint. This assay endpoint, APR_HepG2_MitoticArrest_24hr, was analyzed with bidirectional fitting relative to DMSO as the negative control and baseline of activity. Using a type of morphology reporter, measures of protein for gain or loss-of-signal activity can be used to understand the signaling at the pathway-level as they relate to the gene . Furthermore, this assay endpoint can be referred to as a primary readout, because this assay has produced multiple assay endpoints where this one serves a signaling function. To generalize the intended target to other relatable targets, this assay endpoint is annotated to the cell cycle intended target family, where the subfamily is arrest.
Cells were treated with dimethyl sulfoxide (DMSO) as a solvent control at a final concentration of 0.5% v/v or with compounds in DMSO with a resulting final DMSO concentration of 0.5% v/v. Compound treatment was done at concentrations of 0.39, 0.78, 1.56, 3.12, 6.24, 12.5, 25, 50, 100, and 200 uM in duplicate on each plate. Cells were treated with compounds for 1, 24, or 72 hr. Carbonyl […] m-chloro-phenylhydrazone (CCCP) and taxol were used as positive controls for mitochondrial function and cytoskeletal stability, respectively; DMSO served as the negative control for this experiment. Cells were fixed by the direct addition of 50 uL formaldehyde in Hank's Balanced Salt Solution (HBSS) to a final concentration of 3.7%. After incubation in the fixation medium for 30 min at room temperature (293-298 K), cells were rinsed twice with HBSS and treated with cell permeabilization buffer (16 uL of 0.5% Triton X-100) for 10 min at room temperature (293-298 K) before labeling. For mitochondrial membrane potential and mitochondrial measurements, pre-fixed cells were incubated with 50 uL of MitoTracker Red CMXRos (Invitrogen) at a concentration of 250 nM for 30 min before fixation. In the remaining cases, post-fixed cells were labeled by incubation with a multiplexed mixture of primary antibodies in HBSS for 60 min at room temperature (293-298 K) to detect immunoreactivity of c-Jun (1:500), phospho-histone H3 (1:100), phospho-histone H2A.x (1:200), p53 (1:400), alpha-tubulin (1:200) and Hoechst 33342 (2 ug/mL). Cells were labeled for multiplexed imaging on two separate plates: a) Hoechst 33342, MitoTracker Red, phospho-histone H3, and alpha-tubulin, and b) Hoechst 33342, phospho-histone H2A.x, and c-Jun. A final rinse with HBSS (50 uL) was performed before analysis. The primary and secondary antibodies for the proteins were phospho-histone H3 (rabbit anti-phospho-histone H3 and FITC-donkey anti-rabbit IgG), phospho-histone H2A.x (mouse anti-phospho-histone H2A.x and FITC-donkey anti-mouse IgG), c-Jun (rabbit anti-phospho-c-Jun and Cy3-donkey anti-rabbit IgG), p53 (sheep anti-p53 and Cy5-donkey anti-sheep IgG), alpha-tubulin (mouse anti-alpha-tubulin and Cy5-donkey anti-mouse IgG). These antibodies are available as the CellCiphr HepG2 assay kit (Millipore).Digital images of each well were captured using a Cellomics ArrayScan VTI (Thermo Scientific Cellomics) (0.8 NA objective, 0.63x optical coupler, and XF-93 filter set) at 20x magnification. The images were acquired using the autofocus feature of the ArrayScan instrument, which entails the following steps. First, the camera focuses on channel 1 (Hoechst 33342), where nuclei are identified. Second, a Z offset of 1 um is used for capturing mitochondria (MitoTracker Red). […]
For the compound `Cc1cccc(Nc2cc(Cl)nc(SCC(=O)O)n2)c1C`, the compound was classed as inactive.

In the case of `Cc1c(C(=O)O)c(O)cc2c1C(=O)c1c(O)c([C@@H]3O[C@H](CO)[C@@H](O)[C@H](O)[C@H]3O)c(O)c(O)c1C2=O`, the result was inactive.

As to `CCCCCCCCCCCC(=O)OC`, the compound was classed as inactive.

`COc1cc(-c2nc(NC(=O)c3cc4cc(C)cc(C)c4n3CC(=O)O)sc2CCC2CCCCC2)c(OC)cc1Cl`: the AC50 was 35.1 µM (active).

Take `CCc1c(C(=O)NN2CCCCC2)nn(-c2ccc(Cl)cc2Cl)c1-c1ccc(Br)cc1`: the AC50 is 46.8 µM (active).

`Nc1nc(N)c2nc(CNc3ccc(C(=O)N[C@@H](CCC(=O)O)C(=O)O)cc3)cnc2n1`: the compound was classed as inactive.

As for `C[Si]1(C)O[Si](C)(C)O[Si](C)(C)O[Si](C)(C)O1`, the call was inactive.

Regarding `Nc1ccc(S(=O)(=O)c2ccc(N)cc2)cc1`, the outcome was inactive.

As to `CNC(=O)[C@H]1O[C@@H](n2cnc3c(NCc4cc(Cl)ccc4OCc4cc(C)no4)ncnc32)[C@H](O)[C@@H]1N`, the outcome was inactive.

As for `CCCCN(CCCC)CCCC`, the compound was called inactive.

Turning to `O=C(O)CCCCC(=O)O`, the outcome was inactive.

For the compound `O=c1c(O)c(-c2ccc(O)c(O)c2)oc2cc(O)cc(O)c12`, the result was inactive.

On to `COc1cc(/C=C/C(=O)CC(=O)/C=C/c2ccc(O)c(OC)c2)ccc1O`, for which the AC50 was 56.1 µM (active).

Turning to `FC(F)(F)C(F)(F)C(F)(F)C(F)(F)C(F)(F)C(F)(F)CCI`, the result was inactive.

As to `CCCCCCCC=O`, the compound was classed as inactive.

`CC(=O)Oc1ccccc1C(=O)O`: the compound was classed as inactive.

For the compound `Cc1ccc2ncccc2c1`, the result was inactive.

As for `Nc1ccccc1N`, the outcome was inactive.

In the case of `CCCCCCCCCCCCCO`, the AC50 is 107 µM (active).

On to `COCCOCCOC`, for which the call was inactive.

As for `CNCc1cc(F)ccc1Oc1ccc(Cl)c(Cl)c1`, the AC50 was 31.4 µM (active).

As to `CCCCCCCCCCO`, the compound was classed as inactive.

As to `CCCCc1ccc2c(n1)[C@@H](c1ccc(OC)cc1C[C@H](C)C(=O)O)[C@H](C(=O)O)[C@H]2c1ccc2c(c1)OCO2`, the compound was classed as inactive.

As for `CCCCC(CC)COC(=O)CC(C(=O)OCC(CC)CCCC)S(=O)(=O)O` (stereo not given), the AC50 is 105 µM (active).

Consider `COc1cccc2c1C(=O)c1c(O)c3c(c(O)c1C2=O)C[C@@](O)(C(=O)CO)C[C@@H]3O[C@H]1C[C@H](N)[C@H](O)[C@H](C)O1`, for which the AC50 was 1.72 µM (active).

On to `CC(=O)C(C)=CC1C(C)=CCCC1(C)C` (stereo not given), for which the compound was called inactive.

In the case of `CC(CO)OC(C)CO` (stereo not given) (tested in a mixture with another compound), the compound was called inactive.

In the case of `CC(C)(C)c1cc(O)c(C(C)(C)C)cc1O`, the AC50 was 83.6 µM (active).

With `NC(=O)Cn1c(=O)cc(CCN2CCN(c3nccc4sccc34)CC2)c2ccc(F)cc21`, the compound was classed as inactive.

Regarding `COc1cc(S(=O)(=O)O)c(C)cc1N=Nc1c(O)ccc2cc(S(=O)(=O)O)ccc12`, the result was inactive.

For the compound `OC[C@@H](O)[C@@H](O)[C@H](O)[C@H](O)CO`, the compound was classed as inactive.

With `COCCOC[C@H](CC1(C(=O)NC2CCC(C(=O)O)CC2)CCCC1)C(=O)Oc1ccc2c(c1)CCC2` (stereo not given in full), the compound was called inactive.

For the compound `O=c1[nH]cc(F)c(=O)[nH]1`, the result was inactive.

For `Nc1ccc2c(c1)C(=O)c1ccccc1C2=O`, the compound was called inactive.

Consider `Cc1ccccc1Cl`, for which the result was inactive.

With `COc1ccc2c(c1)c(CC(=O)O)c(C)n2C(=O)c1ccc(Cl)cc1`, the compound was classed as inactive.

On to `CC(=O)OC/C=C(\C)CCC=C(C)C`, for which the result was inactive.

Turning to `O=[N+]([O-])C(CO)(CO)CO`, the outcome was inactive.

Turning to `CC(=O)OCCOCCOCCOC(C)=O`, the compound was classed as inactive.

Regarding `Cc1cc(NC(=O)C(=O)O)cc(C)c1Oc1ccc(O)c2c1CCC2`, the compound was classed as inactive.
